Among the data in PubChem BioAssay AID720504 (National Center for Advancing Translational Sciences (NCATS), 2013) are max response, negative = inhibition and Potency values, retold here.

Among all 360,000 compounds or so, about 10,000 (2.8%) were called active. Another 4% or so got no clear call; they are omitted. Many of the other results were omitted from the sample, so actives are more common in it than they were. A number with no mark means an inactive call. Calls follow the shape of the dose curve; as a rule, active = well fitted inhibition curve with a large enough effect; inconclusive = small, poorly fitted or top-dose-only effect; inactive = flat fitted curve, though single readings scatter.
% is scaled to controls: 0 for no effect and ±100 for the full control effect; potency is read from the fitted curve at half-maximal effect.

Serine/threonine-protein kinase PLK1 (Homo sapiens), sequence (P53350 whole entry, looked up, the tested form may be a part): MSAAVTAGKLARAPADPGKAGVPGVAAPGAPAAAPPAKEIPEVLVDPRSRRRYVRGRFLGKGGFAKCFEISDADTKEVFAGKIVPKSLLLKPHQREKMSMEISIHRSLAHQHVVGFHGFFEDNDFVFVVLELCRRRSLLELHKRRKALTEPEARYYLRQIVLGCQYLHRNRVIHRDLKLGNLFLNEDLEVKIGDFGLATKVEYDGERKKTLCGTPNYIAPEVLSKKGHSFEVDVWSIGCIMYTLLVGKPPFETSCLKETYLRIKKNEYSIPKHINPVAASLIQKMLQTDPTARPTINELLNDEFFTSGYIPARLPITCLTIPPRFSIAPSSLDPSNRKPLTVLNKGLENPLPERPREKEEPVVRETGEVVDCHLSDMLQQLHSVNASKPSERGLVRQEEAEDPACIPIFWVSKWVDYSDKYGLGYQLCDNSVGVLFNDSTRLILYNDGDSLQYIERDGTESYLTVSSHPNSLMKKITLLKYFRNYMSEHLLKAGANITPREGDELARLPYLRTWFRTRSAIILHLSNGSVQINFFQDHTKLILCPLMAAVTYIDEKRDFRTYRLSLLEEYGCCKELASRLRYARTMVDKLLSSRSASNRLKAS

This assay has as its target Serine/threonine-protein kinase PLK1 (Homo sapiens) (UniProt P53350). Briefly: qHTS for Inhibitors of PLK1-PDB (polo-like kinase 1 - polo-box domain): Primary Screen. Also: nearly all actives have a fitted effect of over 65% in size. As to max response, negative = inhibition: series mostly up to about 57 µM. To be noted: Plk1 PBD binding of FITC phosphopeptide, fluorescence polarization.
Turning to `COc1ccc2[nH]cc(CCN3C(=O)c4ccc(C(=O)O)cc4C3=O)c2c1`, the max response, negative = inhibition was -13.3%.

As for `COC(=O)c1ccc(COC(=O)c2c(C)nn(Cc3ccccc3Cl)c2Cl)o1`, the max response, negative = inhibition was -10.8%. Consider `CCC(C)(C)NC(=O)C(c1cccc(OC)c1OC)N(CC(C)C)C(=O)CCC(=O)Nc1cc(C)on1` (configuration not stated), for which the Potency was 10.6 µM (active).

Take `CCN1C(=O)[C@H]2[C@@H](c3ccc(C(F)(F)F)cc3)N[C@]3(CCCN(Cc4ccc(Br)cc4)C3=O)[C@H]2C1=O`: the max response, negative = inhibition is -8.24%.

As for `CCCCc1ccc(S(=O)(=O)NC(=O)C2(C)CCN2C(=O)c2c(C)noc2C)cc1` (configuration not stated), the max response, negative = inhibition was -12%. `O=C1Oc2ccccc2C(=O)/C1=C/c1ccccc1O`: the Potency was 2.67 µM (active). The same measure, in the same setting: then `COc1ccc(-c2cc(C(=O)NC(Cc3c[nH]c4ccccc34)C(=O)O)c(C)o2)cc1OC` (configuration not stated), with 13.4 µM (active).

For the compound `Cc1nn(-c2ccccc2)c2c1C(c1ccc(F)cc1)C(C#N)=C(N)O2` (configuration not stated), the Potency was 23.8 µM (active).

On to `CCNC(=O)C1(C)CCCN(Cc2noc(-c3ccccc3OC)n2)C1` (configuration not stated), for which the max response, negative = inhibition is -4.99%. Still for that read-out and setting: under `COC(=O)C1=CN(C)C=C(C(=O)OC)C1c1ccc(Cl)cc1Cl` stands 2.45%. On to `CCCOC(=O)c1ccc(N2C(=O)c3ccccc3C2=O)cc1`, for which the max response, negative = inhibition is -2.78%. Consider `C[C@H](CO)N1C[C@H](C)[C@@H](CN(C)C(=O)c2cnccn2)Oc2ncc(Br)cc2C1=O`, for which the max response, negative = inhibition is -5.95%. For `Cc1cn(C2OC[C@@H](O)[C@@H]2CO)c(=O)[nH]c1=O` (some centres not stated), the max response, negative = inhibition was -5.18%. As to `NS(=O)(=O)c1ccc(NC(=O)/C=C/c2ccccc2Cl)cc1`, the max response, negative = inhibition was 2.86%.

For the compound `Cc1ccc2nc(-c3ccccc3)c(CC3CCCCC3)n2c1`, the max response, negative = inhibition was -7.91%. Same read-out and setting: then `CC(NC(=O)c1ccco1)C(=O)Nc1nc(-c2ccccn2)cs1` (configuration not stated), with -15.6%. Still for that read-out and setting: under `O=C(Nc1cccc(Cc2ccccc2)c1)Nc1ccc2nc([C@@H]3O[C@H](CO)[C@@H](O)[C@H](O)[C@H]3O)[nH]c2c1` stands -5.78%; under `COc1ccc(C(C)(O)c2nc(-c3cc(F)cc(F)c3)cs2)cc1` (configuration not stated), 4.82%. Take `CC(=O)NC(c1ccccc1)c1nc(-c2cccc(C(C)C)c2)cs1` (configuration not stated): the max response, negative = inhibition was 4.75%.

`COc1ccc(C(=O)NNC(=O)c2cc(C)[nH]n2)cc1`: the max response, negative = inhibition was -5.72%. On to `S=C(c1ccc(-c2ccccc2)o1)N1CCCCC1`, for which the Potency was 9.47 µM (active). `COc1ccccc1OCCOc1ccc(/C=C2\C(=N)N3N=C(C)SC3=NC2=O)cc1`: the max response, negative = inhibition was -15.8%. On the same count and under the same terms, then `O=C(COc1ccccc1)Nc1ccc(F)cc1`, with -17.9%. For the compound `Cc1cc(C)nc(NS(=O)(=O)c2ccc(N/C=C\C(=O)c3cccs3)cc2)n1`, the Potency was 26.7 µM (active). Regarding `CCOCCC(=O)Nc1ccc2c(c1)c(=O)n(C)n2-c1ccc2ccccc2c1`, the max response, negative = inhibition is -3.07%.

In the case of `CCc1nc2c(OCc3ccc(C(=O)OC)cc3)cccn2c1N(C)C(=O)C(C)C`, the max response, negative = inhibition is -10.3%. Still for that read-out and setting: under `COC(=O)c1c(C)[nH]c(C)c1-c1ccc([N+](=O)[O-])cc1` stands -17.8%. Take `O=C(/C=C/c1ccccc1Cl)Nc1ccc(S(=O)(=O)Nc2ncccn2)cc1`: the max response, negative = inhibition is -7.83%. For `CC(C)(C)C(=O)c1c(N)[nH]c(C(=O)c2ccccc2)c1-c1ccc(F)cc1`, the max response, negative = inhibition is 2.51%. On the same count and under the same terms, under `CCCCOCCCNC(=O)C[C@@H]1C[C@@]2(C(=O)OC)CCCCC=C2N(CCC2=CCCCC2)C1=O` stands 1.64%.

Turning to `COc1cc(NC(=S)N2CCCC(C)C2)c(OC)cc1Cl` (configuration not stated), the Potency was 18.9 µM (active). Take `O=C(Nc1ccc(N2CCOCC2)cc1)c1ccc(-c2ccccc2[N+](=O)[O-])o1`: the max response, negative = inhibition was -4.38%. On the same count and under the same terms, under `COCCNC(=O)C1C(=O)Nc2ccccc2C(=O)N1c1ccc2c(c1)OCCO2` (configuration not stated) stands -3.12%. Same read-out and setting: under `O=C(c1ccc(N2CCCC2=O)cc1)N1CCN(c2ccc(C(F)(F)F)cc2[N+](=O)[O-])CC1` stands -12.4%. `CCCNC(=O)C1CC(=O)N(c2ccc(OCc3ccccc3)cc2)C1` (configuration not stated): the max response, negative = inhibition was 3.86%. On to `O=C(Nc1ccccc1Cl)/C(Cl)=C(\Cl)S(=O)c1ccccc1` (configuration not stated), for which the Potency was 1.34 µM (active). As to `O=C(CSc1cccc2cccnc12)N/N=C/c1cccnc1`, the Potency is 7.52 µM (active). `O=C(NCC(F)(F)F)c1ccc(S(=O)(=O)NCCc2ccc3c(c2)OCCO3)cc1`: the max response, negative = inhibition is -0.767%.

On to `COc1cccc(-n2c(=S)sc3c(=O)n(-c4ccccc4C)c(SCC(=O)O)nc32)c1`, for which the max response, negative = inhibition was -8.81%. On the same count and under the same terms, then `O=C(CCCN1CCc2[nH]c3ccc(F)cc3c2C1)c1ccc(F)cc1`, with -6.15%; and `O=CNc1cc(-c2ccc(C(=O)N3CCOCC3)cc2)cn2c(-c3ccc(F)cc3)cnc12`, with -25.7%.

Regarding `C[N+](C)(C)CCNC(=O)c1c[nH]c2ccccc12`, the max response, negative = inhibition is -0.504%.

As for `CC(=O)N1Cc2cc(C(=O)NCc3cccc(F)c3)nc(-c3cccc(C4=CCCC4)c3)c2[C@H]1CCO`, the max response, negative = inhibition was -3.4%. The same measure, in the same setting: under `CCN(CC)C(=O)C1=C(C)N(Cc2ccccc2)C(=O)C(CC(=O)NC(c2ccccc2)c2ccccc2)C1` (configuration not stated) stands -7.71%; under `CCNC(=O)C1(C)CCCN(C(=O)c2ccc3ccccc3n2)C1` (configuration not stated), -13.8%. As to `COc1ccc(C(=O)N2CCCN(C)CC2)c(OC)c1`, the max response, negative = inhibition was 1.15%. Consider `COc1ccc(-c2cc(C(=O)N3CCN(Cc4ccc5c(c4)OCO5)CC3)on2)cc1OC`, for which the Potency was 5.97 µM (active). Take `O=C1C=CC(=O)N1c1ccc(N2CCCCC2)cc1`: the Potency was 3.36 µM (active).

For `Cc1ccc(-c2nn(-c3ccccc3)cc2C(=O)Nc2cccc(S(=O)(=O)N3CCOCC3)c2)cc1`, the max response, negative = inhibition is -5.73%. Same read-out and setting: under `O=C(NC(=S)Nc1ccc(Cl)c(C(=O)O)c1)c1cncc(Br)c1` stands -11.2%. On the same count and under the same terms, under `N#Cc1cccc(CN2CCC(=O)N(CCO)CC2)c1` stands -6.69%. Take `CCc1nc2c(=O)[nH]cnc2o1`: the max response, negative = inhibition is -1.77%.
